Most compounds without a hit are left out; they make up all but 6.3% or so of the library.
ATXN2 expr inh: ATXN2 expression inhibition | HEK-293 ATXN2-luciferase reporter, luminescence, 24 h | Potency, µM (titrated, usually from 57 µM), without a hit: at the top dose activity change, negative = inhibition, usual class: inhibitors | actives 0.72% (n = 360,000); note: % is set by controls: 0 for no effect and ±100 for the full control effect; nearly all actives have a fitted effect of over 55% in size
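ATXN2-luciferase reporter cells (luciferase flanked by upstream and downstream ATXN2 gene portions) were treated 24 h at 37 °C with compounds at up to 57 uM. SteadyGlo luminescence gave expression; GF-AFC fluorescence gave viability.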
Gal4-VP16 FLuc: inhibits Gal4-VP16 luciferase reporter, ROR gamma counter-screen | Drosophila S2 Gal4-VP16 UAS-luciferase, luminescence, 20 h | Potency, µM (highest dose often 53.6 µM), for the others: top-dose activity, negative = inhibition, actives largely listed as inhibitors | actives 3.5% (n = 310,000) | AID 2546;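 note: Gal4-VP16 expression switched on by copper sulfate through the metallothionein promoter; % is set by controls: 0 for no effect and ±100 for the full control effect; nearly all actives have a fitted effect of over 50% in size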
HepG2 viability: HepG2 cytotoxicity, counter-screen for TGF-b inhibitors; HepG2 CAGA-GFP viability, ATP luminescence, 18 h; Potency, µM (top dose mostly 46.1 µM), inactives show top-dose activity change, negative = cytotoxicity, usual class: cytotoxic; actives 0.76% (n = 410,000); AID 588856
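CellTiter-Glo luminescence gave cytotoxicity after 18 hours at 37 degrees C. The cells were HepG2 CAGA-GFP in 1% FBS DMEM, stimulated with 500 pg/mL TGF-beta after compound addition. %Activity was normalised to no-cell wells (complete cell-killing) and DMSO (no toxicity), and curves were fitted and classified.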
S2 tox: viability counter-screen for ATXN expression inhibitors; actives 0.49% (n = 400,000); S2 cells (HEK-293 line with an ATXN2-luciferase reporter) viability, CellTiter-Fluor protease fluorescence, 24 h; Potency, µM (doses to about 56.7 µM), hits mostly cytotoxic; note: nearly all actives have a fitted effect of over 40% in size
TGFb SMAD3 inh: TGF-b pathway inhibition; HepG2 CAGA-GFP TGF-b/SMAD3 reporter, GFP fluorescence, 18 h; TGF-beta stimulated, 500 pg/mL final; Potency, µM (titrated, usually from 46.1 µM), without a hit: top-dose activity, negative = inhibition, usual class: inhibitors; actives 1.2% (n = 410,000); note: % is set by controls: 0 for no effect and ±100 for the full control effect; nearly all actives have a fitted effect of over 65% in size
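HEPG2 CAGA-GFP cells (1000/well, DMEM with 1% FBS) were pre-incubated 2 h at 37 degrees C, given compound by pin tool, then stimulated with TGF-beta at 500 pg/mL final for 18 h before per-cell GFP fluorescence imaging.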
RORgamma inh: ROR gamma (mouse) transcription inhibition; P51450; Drosophila S2 Gal4-RORgamma UAS-luciferase reporter, 20 h; Potency, µM (titrated, usually from 53.6 µM), for inactives: top-dose activity change, negative = inhibition, hits mostly inhibitors; actives 5.4% (n = 310,000); AID 2551; note: % is set by controls: 0 for no effect and ±100 for the full control effect; nearly all actives have a fitted effect of over 60% in size
Target sequence (P51450 whole entry, looked up, the tested form may be a part): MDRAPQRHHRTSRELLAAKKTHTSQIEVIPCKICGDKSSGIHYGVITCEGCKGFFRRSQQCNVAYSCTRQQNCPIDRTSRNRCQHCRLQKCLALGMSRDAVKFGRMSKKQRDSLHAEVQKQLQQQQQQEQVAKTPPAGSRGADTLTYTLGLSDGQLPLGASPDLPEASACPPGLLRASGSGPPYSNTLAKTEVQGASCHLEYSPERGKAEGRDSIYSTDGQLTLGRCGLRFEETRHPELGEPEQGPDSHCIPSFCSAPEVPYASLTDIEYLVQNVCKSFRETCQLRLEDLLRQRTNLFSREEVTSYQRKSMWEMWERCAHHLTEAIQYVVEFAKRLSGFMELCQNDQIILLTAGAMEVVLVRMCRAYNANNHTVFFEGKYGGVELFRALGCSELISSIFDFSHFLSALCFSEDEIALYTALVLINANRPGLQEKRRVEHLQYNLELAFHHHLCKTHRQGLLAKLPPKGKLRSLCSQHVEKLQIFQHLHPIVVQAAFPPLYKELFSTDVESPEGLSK
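Stable Schneider cell line, Gal4 DNA-binding domain fused to ROR gamma, UAS-luciferase. Cmpd 1 hr RT → CuSO4 700 uM final → 20 hr RT → luciferase reagent 10 min → luminescence.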
* = called active by the depositor; i = inactive; ? = inconclusive; . = no result given; ! = not confirmed by another sample; [ ] = dose if it differs, or a comment. Calls come from the whole dose curve; as a rule, active = well fitted curve in the direction sought with a large enough effect; inconclusive = small, poorly fitted or top-dose-only effect, or another doubt; inactive = no such curve, though single readings can be large; an effect the other way counts as inactive or inconclusive. Potency is the fitted concentration of half-maximal effect.

SMILES	ATXN2 expr inh	Gal4-VP16 FLuc	HepG2 viability	S2 tox	TGFb SMAD3 inh	RORgamma inh
COC(=O)c1cn[nH]c1NC(=S)Nc1ccc(Cl)c(Cl)c1	49.2%	?	-26.1%	i	-21.0%	?
Cc1cc(C)cc(NC(=S)NC(=O)CCN2C(=O)c3ccccc3C2=O)c1	-8.5%	4.47µM*	-3.4%	i	-2.6%	3.55µM*
CCOc1ccc(/C=C2/SC(=S)N(n3c(C)ccc3C)C2=O)cc1	-25.4%	9.8%	-24.2%	i	-1.4%	?
Fc1ccccc1-c1csc(=Nc2cccnc2)n1CC1CCCO1 (stereo not drawn)	-11.0%	7.08µM*	-8.9%	i	-7.6%	?
O=C(N/N=C\C=C\c1ccc(Br)cc1)c1ccc2c(c1)OCO2	-13.6%	4.47µM*	-7.4%	i	-1.1%	12.6µM*
Cc1ccc2nsnc2c1NC(=O)c1ccc([N+](=O)[O-])cc1	-29.5%[11.3 µM]	?	0.0%	i	-10.7%	7.94µM*
NC(=S)N/N=C/c1ccc(-c2cccc([N+](=O)[O-])c2)o1	2.6%	4.47µM*	-12.1%	i	?	1µM*
CCOc1ccc(-c2n[nH]c(=S)c3ccccc23)cc1	-14.3%	10µM*	4.0%	i	-5.0%	7.08µM*
CCOC(=O)c1cn[nH]c1NC(=S)Nc1ccc(OC)cc1	-46.0%	-9.5%	-24.8%	i	-28.4%	23.9%
CCOC(=O)N(C)C[C@@H]1OCc2cnnn2CCCC(=O)N([C@H](C)CO)C[C@H]1C	7.2%	.	3.9%	i	19.7%	.
Cc1cc(O)c(NC(=S)NC(=O)c2ccc(-c3ccc(Cl)cc3)o2)cc1C	-4.7%	5.01µM*	-92.8%	i	?	3.16µM*
O=C(N/N=C\c1ccc[nH]1)C1COc2ccccc2O1 (stereo not drawn)	-6.8%	?	-17.9%	i	-9.0%	11.2µM*
COc1cc(/C=C\C(=O)N2CCC=CC2=O)cc(OC)c1OC	.	5.01µM*	.	?	.	5.01µM*
COc1ccc(OC)c(-n2c(-c3cc(-c4ccccc4)n[nH]3)n[nH]c2=S)c1	-3.7%	?	3.7%	i	?	7.94µM*
O=C(Cc1cccc2ccccc12)Nc1nc2ccccc2[nH]1	-19.0%	8.91µM*	-32.3%	i	-2.5%	7.94µM*
NC(Cc1ccccc1)c1csc(NC(=O)Nc2ccccc2Oc2ccccc2)n1 (stereo not drawn)	?	.	-104.0%	?	?	.
COc1ccc(N2C(=O)CC(Sc3nc4ccccc4s3)C2=O)cc1OC (stereo not drawn)	.	5.62µM*	-30.0%	31.6µM*	-2.6%	6.31µM*
CCOc1ccc(C=C2SC(=O)N(CCN)C2=O)cc1	.	-1.8%	.	.	.	0.631µM*
COc1ccc(-c2cc(C(=O)NC(Cc3cc4ccccc4[nH]3)C(=O)O)c(C)o2)cc1OC (stereo not drawn)	11.5%	8.2%	-11.5%	i	?	-4.9%
COCCn1c(C)cc(O)c(C(c2ccc(OC)cc2)N2CCCCC2)c1=O (stereo not drawn)	.	.	1.4%	.	3.8%	.
O=C(CSc1nc(-c2ccc(F)cc2)[nH]c1-c1ccc(F)cc1)Nc1ccc2c(c1)OCO2	?	.	-68.6%	?	7.08µM*	.
CCN(CC)c1cc(C)c2cc(NC(=O)c3ccc(OC)c(OC)c3)ccc2n1	-5.7%	.	-83.2%	?	?	.
CCOc1ccccc1C(=O)NCCNC(=O)c1ccccc1OCC	11.6%	.	29.3%	i	3.1%	.
CCC(=O)N1CCc2cc(Br)cc(S(=O)(=O)NCCc3cccc(C)c3)c21	.	.	-16.6%	.	11.2µM*	.
O=C(Nc1nc(-c2ccccn2)cs1)C12CC3CC(CC(O)(C3)C1)C2	-10.4%	-28.7%	-24.8%	i	?	?
SMILES	ATXN2 expr inh	Gal4-VP16 FLuc	HepG2 viability	S2 tox	TGFb SMAD3 inh	RORgamma inh
COC(=O)Cc1ccc(NC(=S)NCc2cccc(OC)c2)cc1	-3.0%	8.1%[10 µM]	4.8%	i	-27.5%	12.6µM*
O=C(NC(=S)NCc1ccccc1)c1ccccc1[N+](=O)[O-]	9.3%	15.8µM*	-7.3%	i	4.3%	7.94µM*
Cc1ccc(Cn2c(C(C)Nc3nc(-c4ccc(F)cc4)cs3)nc3cc(Cl)c(Cl)cc32)cc1 (stereo not drawn)	8.3%	.	-18.6%	i	?	.
COc1ccc(CNC(=O)CCCCCNc2nc(=S)[nH]c3ccccc23)cc1	-25.1%	-3.0%	-0.5%	i	2.4%	?
CCOc1ccc(NC(=O)c2cc3c(n(-c4ccc(OC)cc4)c2=O)CC(C)(C)CC3=O)cc1	1.9%	.	-59.0%	i	?	.
CC(C)C[C@H](NC(=O)c1[nH]cnc1C(=O)N[C@@H](C)c1ccccc1)C(=O)OCc1ccccc1	?	?	-53.9%	.	?	?
Cc1cc(C)nc(SCc2cn3c(C)cccc3n2)n1	1.1%	0.9%	3.0%	i	-9.3%	?
COc1ccc(C2=N[C@@H](C(C)C)CO2)cc1	.	16.2%[96.6 µM]	.	.	.	-20.0%[96.6 µM]
Cc1ccc(CN(C(=O)c2ccccc2)c2ccccn2)o1	12.6%	.	-15.2%	i	-20.5%	.
C[C@H](NC(=O)c1nc[nH]c1C(=O)NC(c1ccccc1)c1ccccc1)C(=O)OC(C)(C)C	?	4.47µM*	-77.4%	?	?	2.51µM*
O=C(Nc1ccccc1)c1nc(S(=O)(=O)Cc2ccccc2F)ncc1Cl	.	.	7.08µM*	.	3.16µM*	.
Cn1c(SCC(=O)NNC(=S)Nc2ccccc2)nnc1-c1ccccc1	-14.6%	1.41µM*	-7.2%	i	-0.7%	0.891µM*
CC(C)c1ccc(/C=C(\C#N)c2nc(-c3ccc(O)cc3)cs2)cc1	?	.	17.8µM*	i	?	.
CNC(=O)c1cc(S(=O)(=O)NCc2ccncc2)ccc1OC	-1.6%	?	-10.8%	i	-1.2%	-4.6%
C/C(=N/NC(=O)c1cc(C(C)C)[nH]n1)c1cccs1	?	-47.3%	-26.7%	i	17.5%	?
